Screens from PubChem.
hcDAF12 agonist – H. contortus DAF-12 nuclear receptor activators, primary screen, cell-based, luminescence, HEK293, lit1-tk-luc reporter; HEK293 hcDAF-12 lit1-tk-luc reporter; 0% DMSO, 100% Δ7-dafachronic acid; activation, % at 6.8 µM; 370,000 tested, 1.4% active;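 active = activation above the mean of all tested compounds plus 3 SD, cut at about 5.5% in these data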;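 note: 100% = response to 3 µM Δ7-dafachronic acid high control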
DAX1 inh-1 – DAX1 (NR0B1) inhibitors on StAR promoter, primary screen, cell-based, luminescence, SF-1 (NR5A1), full-length DAX-1; HEK293T StAR-luciferase reporter, SF-1/DAX-1 repression relief; inhibition, % at 6.8 µM; 370,000 tested, 1.1% active;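 active = inhibition above the mean over all tested compounds plus 3 SD, cut at about 3.6% in these data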;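 note: 0% = DAX-1 cells with DMSO and 100% = cells lacking DAX-1 with DMSO; higher inhibition means more luminescence from relief of DAX-1 repression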
hgDAF-12 ag – H. glycines DAF-12 receptor agonists, primary screen, cell-based, luminescence, HEK293, GAL4 fusion, UAS-luciferase. HEK293 GAL4-hgDAF12 UAS-luciferase reporter, agonist luminescence; normalized to butyrate control. activation, % at 6.8 µM. 370,000 tested, 1.8% active. AID 687014, 2013;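 active = activation above a cutoff set at the mean of all screened compounds plus 3 SD, cut at about 10% in these data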;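 note: 0% = DMSO wells and 100% = sodium butyrate wells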
DAX1 inh-2 – DAX1 (NR0B1) inhibitors, primary screen, cell-based, HEK293, Gal4-DAX1, luciferase luminescence | Nuclear receptor subfamily 0 group B member 1 (Homo sapiens), P51843 | HEK293 Gal4-DAX1 luciferase reporter | inhibition, % at 6.75 µM | 340,000 tested, 0.99% active | AID 504766, 2011;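 active = inhibition above the mean over all tested compounds plus 3 SD, cut at about 4.2% in these data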;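 note: 0% = DAX1-transfected cells with DMSO and 100% = empty-vector control cells with DMSO; inhibition shows as a rise in luminescence from relieved DAX1 repression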
Target sequence (P51843 207-470 limits assumed): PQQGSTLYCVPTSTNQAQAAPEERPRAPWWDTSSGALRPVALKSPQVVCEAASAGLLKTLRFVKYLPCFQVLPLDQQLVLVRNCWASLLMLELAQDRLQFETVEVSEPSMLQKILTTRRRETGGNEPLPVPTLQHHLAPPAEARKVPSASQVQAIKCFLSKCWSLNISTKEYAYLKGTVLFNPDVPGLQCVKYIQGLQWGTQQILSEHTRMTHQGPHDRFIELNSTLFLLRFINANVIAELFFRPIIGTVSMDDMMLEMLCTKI
ssDAF-12 act – S. stercoralis DAF-12 nuclear receptor activators, primary screen, cell-based, luminescence, HEK293, GRIP1 co-expression, lit1-tk-luc. Nuclear hormone receptor DAF-12 (Strongyloides stercoralis). HEK293 ssDAF-12/GRIP1 lit1-tk-luc reporter; % of 3 µM dafachronic acid response. activation, % at 6.8 µM. 370,000 tested, 1% active. AID 652126, 2013;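 active = activation above the mean over all tested compounds plus 3 SD, cut at about 0.9% in these data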;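 note: 0% = DMSO-only wells and 100% = 3 µM delta7-dafachronic acid wells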
DAX1 conf – DAX1 (NR0B1) inhibitors relieving SF-1 repression, confirmation, cell-based, luminescence, HEK293T, full-length DAX-1, SF-1 activated StAR promoter; shares compounds with DAX1 inh-1; HEK293T StAR-promoter luciferase reporter, SF-1/DAX-1 repression; inhibition, % at 6.8 µM; 2,400 tested, 87% active; AID 652134, 2013;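 active = inhibition above the average of every tested compound plus 3 SD, cut at about 3.8% in these data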;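 note: 0% = DAX-1 cells with DMSO and 100% = no DAX-1 control cells with DMSO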
SF1 mutant ctr – StAR reporter signal changes without DAX1, counter-screen for DAX1 inhibitor project, cell-based, luminescence, AF-2 mutant SF-1, transactivation; shares compounds with DAX1 inh-1; HEK293 StAR-luciferase, SF-1 AF2 mutant; inhibition, % at 6.8 µM; 2,400 tested, 78% active; AID 652136, 2013;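 active = inhibition above the mean of all tested compounds plus 3 SD, cut at about 3% in these data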;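 note: 0% = DAX-1 transfected cells with DMSO and 100% = cells without DAX-1 with DMSO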
The depositor's hits bear a star; x = no result given. An excerpt weighted towards active compounds, which were near 4.1% of everything screened.

SMILES	hcDAF12 agonist	DAX1 inh-1	hgDAF-12 ag	DAX1 inh-2	ssDAF-12 act	DAX1 conf	SF1 mutant ctr
Cc1cc(NC(=O)c2nn(C)c(C)c2Br)no1	3	4.6*	2	0	0	4.6*	5.2*
O=C(OCC(=O)N1CCOCC1)c1ccccc1Br	0	0	1	1	0	x	x
CSCCCNC(=O)Cn1nc(Cc2ccncc2)c2ccccc2c1=O	0	0	0	x	-1	x	x
O=C1NC[C@H](Cc2ccccc2)N(CC2CCN(CCCC3CCCC3)CC2)C1=O	-1	5.5*	4	0	-1	1	1
O=C1/C(=C/c2cccc(F)c2)CSc2sccc21	-2	-1	-3	0	-2	x	x
COC(=O)C1=C(C)N(Cc2ccccc2C(F)(F)F)C(=NCc2ccc(OC)cc2)NC1c1ccc(F)cc1 (stereo unspecified)	-2	-1	4	x	-1	x	x
CN(CC(=O)Nc1ccccc1Cl)C(=O)c1cccc(S(=O)(=O)N2CCN(Cc3ccccc3)CC2)c1	-4	-6	-5	-4	-2	x	x
CCC(CC)NC(=O)COC(=O)c1ccc(NS(=O)(=O)c2ccc3c(c2)OCCO3)cc1	-2	-1	0	1	-2	x	x
COc1cc(OC)c(C2=NOC(C(=O)N3CCN(C(=O)c4ccco4)CC3)C2)cc1Cl (stereo unspecified)	-2	0	-1	0	-2	x	x
NC(=Nc1cccc(F)c1)NC(=O)OCc1ccccc1	0	5.2*	7	x	0	5.2*	3.6*
CCOC(=O)c1c(C)[nH]c(C(=O)OCc2ccc(F)cc2)c1C	3	5.7*	8	3	-1	7.5*	5.8*
COc1cccc(NC(=O)COC(=O)c2nc3nccc(C)n3n2)c1	-1	0	3	1	-2	x	x
O=c1oc2cc(O)ccc2cc1-c1ccccc1	3	3	6	1	1	x	x
CCN(CC)c1ccc(C=NNc2ccc([N+](=O)[O-])cn2)cc1	2	1	3	2	-1	x	x
Cc1cc(C(=O)COC(=O)Cc2c(F)cccc2Cl)c(C)n1C	5	5.0*	10	2	0	5.8*	3.2*
N/C(=N\OC(=O)CSc1ccccc1)c1ccccn1	1	7.0*	10	2	0	5.3*	4.7*
CN(C(=O)c1ccc(NC(=O)Cc2cccc(NC(=O)C3CCN(C(=O)CCc4ccccc4)CC3)c2)cc1)C1CC1	-1	0	-4	x	-1	x	x
CC(=O)Nc1ccc(NC(=O)c2ccc([N+](=O)[O-])cc2Cl)cc1	-2	0	1	1	-2	x	x
c1csc(-c2csc(-c3cccs3)n2)c1	2	2	8	2	0	x	x
Cc1cc(NC(=O)CSc2nnc(-c3cccc(F)c3)n2N)no1	-1	5.2*	-2	0	-1	2	2
COc1ccc(C(=O)O/N=C(\N)c2ccccn2)cc1	-2	0	-6	-3	-2	x	x
Cc1nc(NC(=O)CSc2nnnn2C)sc1C	0	1	8	1	-1	x	x
COc1ccc(Nc2nc(-c3cccs3)cs2)cc1	16*	7.1*	18*	x	3.8*	19*	11*
CCc1ccc(/C=N/Nc2ncnc3nc[nH]c23)cc1	3	5.2*	11*	0	-1	14*	1
COc1ccc(NC(=O)CSc2nccn2Cc2ccco2)cc1	1	5.2*	8	1	0	6.8*	6.0*
SMILES	hcDAF12 agonist	DAX1 inh-1	hgDAF-12 ag	DAX1 inh-2	ssDAF-12 act	DAX1 conf	SF1 mutant ctr
CCOc1ccc(C(=O)O/N=C(\N)c2ccccn2)cc1OCC	2	6.3*	12*	1	0	3	4.5*
O=C(Nc1nnc(-c2ccccc2)s1)c1ccccc1F	3	5.5*	11*	3	0	7.7*	5.2*
ClCC(CNCc1ccccc1)c1ccccc1 (stereo unspecified)	-1	2	-2	0	-1	x	x
O=S(=O)(Nc1cccc(-c2ccc(N3CCCCCC3)nn2)c1)c1ccc(F)cc1	4	5.7*	4	2	0	2	3
CCN(C[C@H]1N[C@@](C)(C(=O)OC)[C@H]2C(=O)N(Cc3ccccc3)C(=O)[C@@H]12)C(=O)COC	1	5.9*	1	0	0	0	0
COc1ccc(N=Nc2cc(OC)c(N)cc2OC)cc1	2	-1	2	-4	0	x	x
CCC(=O)Nc1sc(C(=O)Nc2ccccc2F)c(C)c1C(=O)OC	4	5.9*	13*	0	0	13*	6.3*
O=C(c1ccccc1)C(CN1CCCCC1)c1ccccc1 (stereo unspecified)	-2	-3	-4	-5	-2	x	x
COc1ccc2o/c(=N\O)c(C(=O)Nc3ccccc3OC)cc2c1	3	0	5	-1	0	x	x
Cc1ccccc1Cn1cc(COC(=O)N2CCOCC2)nn1	-1	1	2	x	-1	x	x
O=C(Nc1ccc(F)cc1F)c1ccc2ncsc2c1	2	4.9*	7	2	-1	3	2
O=C(Nc1ncc([N+](=O)[O-])s1)c1ccco1	4	6.5*	8	1	1	5.7*	6.2*
Cc1cc(OCc2cc(C(=O)N3CCCCCC3)no2)cc(C)c1Cl	4	5.5*	8	1	1	7.1*	4.1*
CC(C)(C)C1=CC(=Nc2ccccc2N)C=C(C(C)(C)C)C1=O	5	4.6*	13*	0	2.9*	-1	0
Cc1ccccc1C(=O)Nc1nnc(SCC(=O)NC2CC2)s1	4	7.4*	8	2	0	6.1*	3.6*
Cc1ccc(-c2c(C)sc(=NC(=O)c3ccco3)n2C)cc1	2	5.2*	9	1	0	6.8*	3.0*
COc1ccc(C(=O)c2[nH]c(N)c(C(=O)NCCc3c[nH]c4ccccc34)c2-c2ccc(Br)cc2)cc1	3	1	0	x	1	x	x
